Assay results as given in PubChem BioAssay (EPA / NIEHS).
The source made the active and inactive calls. Rule for the calls: active = hit-call score of the fitted dose curve at least 0.9, where 1 is the maximum; inactive = score below 0.9.

Key:
[1] = ATG_CRE_CIS: Attagene CIS-FACTORIAL HepG2 Assay for human cAMP Responsive Element (CRE) binding protein 3 (AID 2282926); conditions: HepG2 CRE cis-reporter, Attagene multiplexed mRNA; actives raise or lower the signal
In short: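 Readout: fluorescently labelled reporter transcripts resolved by capillary electrophoresis after RT-PCR, taken 24 h post-dosing in transfected HepG2. Endogenous transcription factor activity drives each cis-element reporter; gain or loss of signal fitted relative to DMSO control.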

[2] = biological target: CCAAT/enhancer-binding protein beta (Homo sapiens) (UniProt P17676); test: ATG_C_EBP_CIS: Attagene CIS-FACTORIAL HepG2 Assay for human CCAAT/Enhancer Binding Protein (C/EBP) beta (AID 2282927); conditions: HepG2 Attagene cis-factorial transcription factor reporter; actives raise or lower the signal
Sequence of CCAAT/enhancer-binding protein beta (Homo sapiens) (P17676 whole entry, looked up, the tested form may be a part): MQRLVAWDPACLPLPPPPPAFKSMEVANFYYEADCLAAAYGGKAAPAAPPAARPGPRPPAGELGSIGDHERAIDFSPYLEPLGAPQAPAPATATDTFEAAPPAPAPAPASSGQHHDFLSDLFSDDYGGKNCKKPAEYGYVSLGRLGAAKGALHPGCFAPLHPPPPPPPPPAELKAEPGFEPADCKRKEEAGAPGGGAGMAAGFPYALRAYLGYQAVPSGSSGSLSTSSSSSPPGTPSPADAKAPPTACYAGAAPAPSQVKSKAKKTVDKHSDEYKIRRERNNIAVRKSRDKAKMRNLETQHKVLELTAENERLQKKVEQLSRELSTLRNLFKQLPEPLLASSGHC
In short: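 Endogenous C/EBPb-driven reporter transcripts measured in transfected human HepG2 cells at 24 h via RT-PCR and capillary electrophoresis of labelled fragments. Activity fitted in both directions relative to DMSO baseline.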

[3] = ATG_CMV_CIS: Attagene CIS-FACTORIAL HepG2 Assay for human CMV (Internal Marker) (AID 2282928); conditions: HepG2 CMV promoter reporter, transcription factor profiling; actives raise or lower the signal;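 note: endpoint acts as a background internal control marker rather than a target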
In short: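 Reporter transcripts from transfected HepG2 cells are isolated after 24 h of chemical dosing, reverse-transcribed and amplified. Fragments labeled with 6-FAM are cut with HpaI and quantified by capillary electrophoresis; DMSO defines baseline.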

[4] = biological target: Aryl hydrocarbon receptor (Homo sapiens) (UniProt P35869); test: ATG_Ahr_CIS: Attagene CIS-FACTORIAL HepG2 Assay for human Aryl Hydrocarbon Receptor (Ahr) (AID 2282930); conditions: HepG2 AhR cis-factorial reporter transcription; actives raise or lower the signal
Sequence of Aryl hydrocarbon receptor (Homo sapiens) (P35869 whole entry, looked up): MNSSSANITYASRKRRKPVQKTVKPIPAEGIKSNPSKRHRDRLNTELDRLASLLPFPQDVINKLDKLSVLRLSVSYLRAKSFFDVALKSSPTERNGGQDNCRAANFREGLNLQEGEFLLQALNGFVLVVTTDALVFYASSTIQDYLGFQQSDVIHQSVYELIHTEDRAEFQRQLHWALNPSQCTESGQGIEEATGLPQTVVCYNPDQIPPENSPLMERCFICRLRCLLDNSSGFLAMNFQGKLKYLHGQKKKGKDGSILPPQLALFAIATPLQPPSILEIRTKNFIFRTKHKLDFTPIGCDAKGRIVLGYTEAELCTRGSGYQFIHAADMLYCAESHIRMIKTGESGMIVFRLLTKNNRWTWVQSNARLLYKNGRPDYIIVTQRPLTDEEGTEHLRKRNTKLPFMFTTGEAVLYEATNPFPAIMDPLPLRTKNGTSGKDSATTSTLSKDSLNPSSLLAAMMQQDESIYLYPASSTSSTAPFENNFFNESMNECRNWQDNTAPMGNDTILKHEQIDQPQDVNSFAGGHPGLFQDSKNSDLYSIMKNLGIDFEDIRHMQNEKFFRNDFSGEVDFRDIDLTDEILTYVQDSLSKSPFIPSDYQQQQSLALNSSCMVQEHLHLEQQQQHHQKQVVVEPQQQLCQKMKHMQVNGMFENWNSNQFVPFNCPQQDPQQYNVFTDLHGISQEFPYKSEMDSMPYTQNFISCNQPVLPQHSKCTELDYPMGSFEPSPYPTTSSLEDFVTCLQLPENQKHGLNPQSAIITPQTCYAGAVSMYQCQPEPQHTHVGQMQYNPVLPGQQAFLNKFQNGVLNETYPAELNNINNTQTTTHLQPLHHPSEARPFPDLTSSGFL
In short: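 Reporter mRNA levels, quantified by RT-PCR and fluorescent capillary electrophoresis, reflect endogenous AhR transcriptional activity in HepG2 cells carrying transfected cis-promoter reporter constructs. Readout at 24 h post-dose; gain or loss fitted against DMSO baseline.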

[5] = ATG_AP_1_CIS: Attagene CIS-FACTORIAL HepG2 Assay for human Activator Protein 1 (AP-1) (AID 2282931); conditions: HepG2 Attagene cis-factorial AP-1 reporter mRNA; actives raise or lower the signal
In short: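 Bidirectional concentration-response fitting against DMSO controls. Underlying signal: reporter mRNA from cis-promoter constructs in transiently transfected HepG2, measured after 24 h by RT-PCR and capillary electrophoresis.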

[6] = ATG_AP_2_CIS: Attagene CIS-FACTORIAL HepG2 Assay for human Activator Protein 2 (AP-2) (AID 2282932); conditions: HepG2 AP-2 cis-reporter, Attagene transcription factor profiling; actives raise or lower the signal
In short: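 Transiently transfected HepG2 cells are exposed to chemical for 24 h. Reporter transcripts are then measured as fluorescence following RT-PCR and capillary separation, and gain- or loss-of-signal is fitted relative to DMSO.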

[7] = ATG_BRE_CIS: Attagene CIS-FACTORIAL HepG2 Assay for human Bone Morphogenetic Protein (BMP) Response Element (BRE) (AID 2282933); conditions: HepG2 BMP response element reporter, Attagene transcription factor profiling; actives raise or lower the signal
In short: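 Gain- or loss-of-signal was derived by bidirectional fitting against DMSO controls. The signal came from reporter mRNA, measured by RT-PCR and capillary electrophoresis, in HepG2 cells transiently carrying multiple reporter units and dosed for 24 h.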

[8] = biological target: Retinoic acid receptor alpha (Homo sapiens) (UniProt P10276); test: ATG_DR5_RAR_CIS: Attagene CIS-FACTORIAL HepG2 Assay for human Retinoic Acid Receptor Alpha (RARE), DR5 submotif (AID 2282934); conditions: HepG2 Attagene cis-factorial RARE DR5 reporter, mRNA; actives raise or lower the signal;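 for AC50: reporter responds to endogenous RAR alpha beta and gamma in HepG2 not RARA alone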
Sequence of Retinoic acid receptor alpha (Homo sapiens) (P10276 whole entry, looked up): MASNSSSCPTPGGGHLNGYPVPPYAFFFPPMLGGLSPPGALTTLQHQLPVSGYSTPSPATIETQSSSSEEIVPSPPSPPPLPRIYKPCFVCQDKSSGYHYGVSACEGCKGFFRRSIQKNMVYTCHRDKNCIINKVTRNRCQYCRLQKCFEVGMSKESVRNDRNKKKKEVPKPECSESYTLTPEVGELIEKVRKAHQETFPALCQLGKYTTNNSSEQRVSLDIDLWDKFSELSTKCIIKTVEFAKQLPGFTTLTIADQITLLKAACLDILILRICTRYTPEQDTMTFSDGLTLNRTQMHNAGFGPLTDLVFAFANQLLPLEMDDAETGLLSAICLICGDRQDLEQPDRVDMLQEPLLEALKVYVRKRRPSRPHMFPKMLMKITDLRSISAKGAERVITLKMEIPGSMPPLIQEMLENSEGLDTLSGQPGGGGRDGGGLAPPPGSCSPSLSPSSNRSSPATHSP
In short: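 Reporter transcripts from a DR5-regulated unit, measured via RT-PCR plus capillary electrophoresis, reflect endogenous RAR activity in transiently transfected human HepG2 liver cells. Exposure lasted 24 h; gain or loss of signal scored against DMSO.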

[9] = ATG_DR4_LXR_CIS: Attagene CIS-FACTORIAL HepG2 Assay for human Liver X Receptor (LXR), DR4 submotif (AID 2282929); conditions: HepG2 Attagene DR4 cis-reporter, mRNA transcription; actives raise or lower the signal
In short: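 Measures endogenous transcription factor activity via a DR4-driven reporter transcript in human HepG2 cells. Compounds incubated 24 h; mRNA quantified by RT-PCR and capillary electrophoresis, analysed as gain or loss of signal versus DMSO.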

Measured: AC50

Cc1cc(O)c2c(c1)C(=O)c1cc(O)cc(O)c1C2=O
inactive: [3] | [5] | [6]
active: [1] 8.7 µM | [2] 12.5 µM | [4] 25.3 µM | [7] 9.2 µM | [8] 17.6 µM

CCCO
not listed: [9]
inactive: all other assays above

S=c1[nH][nH]c(=S)s1
inactive: [1] | [2] | [3] | [4] | [6]

CCCCCCOc1ccc(O)cc1
active: [3] 33.4 µM
not listed: [9]
inactive: all other assays above

CCCCCCCCCCO[C@@H]1O[C@H](CO)[C@@H](O)[C@H](O)[C@H]1O
not listed: [9]
inactive: all other assays above

CCCCC1CCCCC(=O)O1 (stereo not drawn)
not listed: [9]
inactive: all other assays above

C=C(C)C(=O)OCCN(C)C
not listed: [9]
inactive: all other assays above

CC(=O)c1cccnc1
not listed: [8] | [9]
inactive: all other assays above

Cc1cccc(O)c1
not listed: [7] | [8] | [9]
inactive: all other assays above

Brc1cc(Br)cc(Br)c1
not listed: [8] | [9]
inactive: all other assays above

CN1CCc2cccc3c2[C@H]1Cc1ccc(O)c(O)c1-3
inactive: [1] | [2] | [6]
active: [3] 5.76 µM | [5] 3.75 µM | [8] 1.67 µM

c1ccc(Cc2ccccc2)cc1
not listed: [2] | [8]
inactive: all other assays above

CC(=O)CC(=O)N(C)C
inactive: [1] | [2] | [3] | [6] | [7]

CCCCCCCCSCc1cc(C)c(O)c(CSCCCCCCCC)c1
not listed: [2] | [8]
inactive: all other assays above

Cc1ccc(C(C)(C)O)cc1
not listed: [8] | [9]
inactive: all other assays above

CC(C)=CCCC(C)=CC(=O)O
not listed: [8] | [9]
inactive: all other assays above

C=C1CC/C=C(\C)CC[C@@H]2[C@@H]1CC2(C)C
inactive: [2] | [4] | [5] | [6]
active: [1] 124 µM | [3] 42.4 µM

CC(=O)c1ccc(O)cc1
not listed: [8] | [9]
inactive: all other assays above

CC1=CCC(C(C)C)=CC1
not listed: [8] | [9]
inactive: all other assays above

NS(=O)(=O)c1cc(C(=O)O)c(NCc2ccco2)cc1Cl
not listed: [9]
inactive: all other assays above

CCCC1CCOC(C)S1 (stereo not drawn)
not listed: [2] | [8]
inactive: all other assays above

CCO[Si](CC)(OCC)OCC
not listed: [9]
inactive: all other assays above

CCCCCC#CC(=O)OC
not listed: [5] | [8] | [9]
inactive: all other assays above

NC(=O)c1c(Cl)cccc1Cl
active: [4] 55.4 µM
not listed: [8] | [9]
inactive: all other assays above

[Cl][Dy]([Cl])[Cl]
not listed: [2] | [8]
inactive: all other assays above

CC12CCC(C1)C(C)(C)C2O (stereo not drawn)
not listed: [4] | [9]
inactive: all other assays above

CCCCCCCCCCOC(=O)c1ccccc1C(=O)OCCCCCCCC
not listed: [5] | [8] | [9]
inactive: all other assays above

C=CCOC(=O)/C=C\C(=O)OCC=C
inactive: [2] | [7]
active: [1] 27.1 µM | [3] 63.8 µM | [4] 61.2 µM | [6] 21.7 µM

CCC(C)(C)C1CCC(=O)CC1
not listed: [7] | [9]
inactive: all other assays above

CC(C)=CC(=O)O
not listed: [2] | [4] | [8]
inactive: all other assays above

CC(=O)OC(C)(C)C1CC=C(C)CC1 (stereo not drawn)
active: [4] 8.48 µM
not listed: [2]
inactive: all other assays above

CC(C)N1C(=O)c2ccccc2C1=O
not listed: [2] | [8]
inactive: all other assays above

O=c1cc[nH]cc1
not listed: [2] | [8] | [9]
inactive: all other assays above

C=C(C)C(=O)OCCC[Si](OC)(OC)OC
not listed: [2]
inactive: all other assays above

NC(=O)NC(N)=O
not listed: [2] | [7]
inactive: all other assays above

CC1(C)CC(N)CC(C)(CN)C1 (stereo not drawn)
not listed: [2] | [4]
inactive: all other assays above

CC(=N[Si](C)(C)C)O[Si](C)(C)C
inactive: [1] | [3] | [4] | [5] | [6]

ClCCOCCOCCCl
not listed: [2]
inactive: all other assays above

COc1ccc2[nH]cc(CCNC(C)=O)c2c1
not listed: [2] | [8]
inactive: all other assays above

CCCCCCCCCCCCOC(C)=O
not listed: [2]
inactive: all other assays above

Nc1ccc(N)c([N+](=O)[O-])c1
active: [3] 77.1 µM [middle of 5 runs] | [4] 3.14 µM [middle of 5 runs]
not listed: [1] | [5]
inactive: all other assays above

CCCCC/C=C\C=C\C(=O)OCC
active: [1] 58.8 µM | [3] 123 µM | [9] 55.1 µM | [8] 28.3 µM
inactive: [5] | [6] | [7]

O=C(O)c1ccc(C(=O)O)c(C(=O)O)c1
not listed: [2] | [5]
inactive: all other assays above

O=S1(=O)CC=CC1
not listed: [2]
inactive: all other assays above

[Cu+]
active: [4] 15 µM
not listed: [2] | [7]
inactive: all other assays above

C1=COCCC1
not listed: [2] | [4] | [9]
inactive: all other assays above

C=CCCCCCCCCC(=O)OCC
not listed: [2] | [8]
inactive: all other assays above

C=CC(C)(CCC=C(C)C)OC(=O)CC (stereo not drawn)
not listed: [2] | [8]
inactive: all other assays above

CC(CCO)CC(C)(C)C (stereo not drawn)
not listed: [2] | [9]
inactive: all other assays above

OCCCO
not listed: [2] | [9]
inactive: all other assays above

CC(C)C(=O)c1ccccc1
not listed: [2]
inactive: all other assays above

CC(=O)N(C)C
not listed: [1] | [5]
inactive: all other assays above

N#CCCNCCC#N
not listed: [2] | [8] | [9]
inactive: all other assays above

CCCCCC1C(=O)CCC1CC(=O)OC (stereo not drawn)
not listed: [2] | [7]
inactive: all other assays above

COC(=O)C(C)Oc1ccc(Oc2ncc(C(F)(F)F)cc2Cl)cc1 (stereo not drawn)
active: [4] 3.09 µM | [7] 149 µM
inactive: [1] | [3] | [9] | [6]

CC(=O)c1ccc2ccccc2c1
active: [4] 3.53 µM
not listed: [2] | [8]
inactive: all other assays above

C=C1CC[C@H]2O[C@]2(C)CC[C@@H]2[C@@H]1CC2(C)C
inactive: [1] | [9] | [4] | [6] | [7]
active: [3] 191 µM

CCCCCC1CCC(=O)O1 (stereo not drawn)
not listed: [2] | [4] | [8]
inactive: all other assays above

c1ccc2c(c1)-c1ccc3ccc4cccc5cc-2c1c3c45
active: [4] 0.543 µM
not listed: [2] | [8]
inactive: all other assays above

CC(C)(C)c1cc(CCC(=O)OCCSCCOC(=O)CCc2cc(C(C)(C)C)c(O)c(C(C)(C)C)c2)cc(C(C)(C)C)c1O
not listed: [2] | [8]
inactive: all other assays above

C/C=C(\C)C(=O)OC/C=C(\C)CCC=C(C)C
not listed: [2]
inactive: all other assays above

CCCCCCCCCO
not listed: [2]
inactive: all other assays above

FC(F)(F)c1ccc(Cl)c(Cl)c1
not listed: [2] | [8]
inactive: all other assays above
